According to PubChem BioAssay (NCI):
About 83,000 compounds went through this panel and 20% of them were active in at least one assay; those are over-represented in the sample as a whole.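 A percent growth of 40 corresponds to 60% growth inhibition; 0 means no net growth; -100 means all cells died. Active threshold: below 10.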 The source made the active and inactive calls.

Legend:
Test in all cases: NCI-60 one-dose screen, 48 h (100 = growth as untreated, 0 = no growth, -100 = all killed)
SK-MEL-2 melanoma = conditions: 10 µM unless noted
SN12C renal = conditions: 10 µM unless noted
UO-31 renal = conditions: 10 µM unless noted
TK-10 renal = conditions: 10 µM unless noted
ACHN renal = conditions: 10 µM unless noted
CAKI-1 renal = conditions: 10 µM unless noted
A498 renal = conditions: 10 µM unless noted
MOLT-4 leukemia = conditions: 10 µM unless noted
RPMI-8226 leukemia = conditions: 10 µM unless noted
OVCAR-8 ovarian = conditions: 10 µM unless noted
OVCAR-5 ovarian = conditions: 10 µM unless noted
OVCAR-4 ovarian = conditions: 10 µM unless noted
SK-OV-3 ovarian = conditions: 10 µM unless noted
IGROV1 ovarian = conditions: 10 µM unless noted
OVCAR-3 ovarian = conditions: 10 µM unless noted
HS 578T breast = conditions: 10 µM unless noted
NCI/ADR-RES ovarian = conditions: 10 µM unless noted
CCRF-CEM leukemia = conditions: 10 µM
SR leukemia = conditions: 10 µM unless noted
EKVX NSCLC = conditions: 10 µM

Measured: growth

CSc1nc(N)n2nccc2n1
inactive: SK-MEL-2 melanoma 115% | SN12C renal 96.8% | UO-31 renal 65.4% | TK-10 renal 99.8% | ACHN renal 112% | CAKI-1 renal 70.6% | A498 renal 109% | MOLT-4 leukemia 98.9% | RPMI-8226 leukemia 106% | OVCAR-8 ovarian 98.5% | OVCAR-5 ovarian 114% | OVCAR-4 ovarian 103% | SK-OV-3 ovarian 105% | IGROV1 ovarian 105% | OVCAR-3 ovarian 106% | HS 578T breast 105% | NCI/ADR-RES ovarian 105%

O=C(NCCNCCO)c1cc([N+](=O)[O-])cc([N+](=O)[O-])c1O
inactive: SK-MEL-2 melanoma 117% | SN12C renal 96.1% | UO-31 renal 95.9% | ACHN renal 107% | CAKI-1 renal 100% | A498 renal 106% | CCRF-CEM leukemia 94.3% | MOLT-4 leukemia 102% | SR leukemia 99.8% | RPMI-8226 leukemia 96.7% | OVCAR-8 ovarian 101% | OVCAR-5 ovarian 108% | OVCAR-4 ovarian 108% | SK-OV-3 ovarian 111% | IGROV1 ovarian 107% | OVCAR-3 ovarian 110% | HS 578T breast 109% | NCI/ADR-RES ovarian 107%

COC(=O)[C@H](Cc1cn(C)cn1)NC(=O)[C@H](Cc1c[nH]c2ccccc12)NC(=O)Nc1cc(C(F)(F)F)cc(C(F)(F)F)c1
active: SK-MEL-2 melanoma -82.6% [100 µM] | SN12C renal -83.7% [100 µM] | TK-10 renal -66.2% [100 µM] | ACHN renal -38% [100 µM] | A498 renal -35.8% [100 µM] | MOLT-4 leukemia -45.8% [100 µM] | SR leukemia -42.8% [100 µM] | RPMI-8226 leukemia -38.4% [100 µM] | OVCAR-8 ovarian -78.5% [100 µM] | OVCAR-5 ovarian -73.6% [100 µM] | OVCAR-4 ovarian -50.7% [100 µM] | SK-OV-3 ovarian -89.9% [100 µM] | IGROV1 ovarian -46.2% [100 µM] | OVCAR-3 ovarian -95.7% [100 µM]
inactive: UO-31 renal 22.5% [100 µM] | HS 578T breast 10.4% [100 µM] | NCI/ADR-RES ovarian 69.7% [100 µM]

Cc1ccc(NCc2cn(-c3ccc(C(=O)O)cc3)nc2-c2ccc(C(=O)O)cc2)cc1
inactive: SK-MEL-2 melanoma 94.3% | SN12C renal 108% | UO-31 renal 90.6% | TK-10 renal 99% | ACHN renal 108% | CCRF-CEM leukemia 104% | MOLT-4 leukemia 105% | SR leukemia 103% | RPMI-8226 leukemia 109% | OVCAR-8 ovarian 97.8% | OVCAR-5 ovarian 106% | OVCAR-4 ovarian 109% | SK-OV-3 ovarian 102% | IGROV1 ovarian 107% | OVCAR-3 ovarian 101% | HS 578T breast 101% | NCI/ADR-RES ovarian 102%

COC1=CC(c2ccc[nH]2)=N/C1=C\c1[nH]c(C)c(C(=O)CCCCC(=O)NC(C)(C)C)c1C
active: TK-10 renal -18.2%
inactive: SK-MEL-2 melanoma 98% | SN12C renal 55.3% | UO-31 renal 18% | ACHN renal 71.8% | CAKI-1 renal 34.1% | CCRF-CEM leukemia 68.5% | MOLT-4 leukemia 21.2% | SR leukemia 83.4% | RPMI-8226 leukemia 35.4% | OVCAR-8 ovarian 28.2% | OVCAR-5 ovarian 48.3% | OVCAR-4 ovarian 39.6% | SK-OV-3 ovarian 102% | OVCAR-3 ovarian 18.4% | NCI/ADR-RES ovarian 30.1%

COc1cc(CNC(=O)CCCC/C=C/C(C)C)ccc1OCc1nnc(Nc2ccccc2F)o1
active: OVCAR-4 ovarian 0.691%
inactive: SK-MEL-2 melanoma 111% | SN12C renal 70.5% | UO-31 renal 52.8% | TK-10 renal 97.7% | ACHN renal 56.1% | A498 renal 92.5% | CCRF-CEM leukemia 83% | MOLT-4 leukemia 82% | RPMI-8226 leukemia 64.9% | OVCAR-8 ovarian 45.2% | OVCAR-5 ovarian 77.7% | SK-OV-3 ovarian 48.6% | IGROV1 ovarian 58.4% | OVCAR-3 ovarian 68.3% | HS 578T breast 83.7% | NCI/ADR-RES ovarian 43.3%

COC(=O)/C=C1/CCCCC1(C)C(=O)OC (stereo not given)
inactive: SK-MEL-2 melanoma 108% | SN12C renal 101% | UO-31 renal 95.3% | ACHN renal 112% | CAKI-1 renal 107% | A498 renal 107% | MOLT-4 leukemia 99.6% | SR leukemia 92.8% | RPMI-8226 leukemia 101% | OVCAR-8 ovarian 98.4% | OVCAR-5 ovarian 118% | OVCAR-4 ovarian 103% | SK-OV-3 ovarian 110% | IGROV1 ovarian 107% | OVCAR-3 ovarian 118% | HS 578T breast 105% | NCI/ADR-RES ovarian 111%

CC(=O)CC(=O)OC/C=C(/C)CCC=C(C)C
inactive: SK-MEL-2 melanoma 126% | SN12C renal 94.5% | UO-31 renal 102% | TK-10 renal 108% | ACHN renal 102% | A498 renal 117% | CCRF-CEM leukemia 116% | MOLT-4 leukemia 94.7% | SR leukemia 92.2% | RPMI-8226 leukemia 112% | OVCAR-8 ovarian 103% | OVCAR-5 ovarian 100% | OVCAR-4 ovarian 113% | SK-OV-3 ovarian 111% | IGROV1 ovarian 116% | OVCAR-3 ovarian 110% | NCI/ADR-RES ovarian 102%

CC(=O)N(N=O)c1ccc([N+](=O)[O-])cc1Cl
inactive: SK-MEL-2 melanoma 73.1% | SN12C renal 47.4% | UO-31 renal 57.3% | TK-10 renal 130% | ACHN renal 58.9% | CAKI-1 renal 100% | CCRF-CEM leukemia 46.8% | MOLT-4 leukemia 58.4% | SR leukemia 63.1% | RPMI-8226 leukemia 17.2% | OVCAR-8 ovarian 66.1% | OVCAR-5 ovarian 88.5% | OVCAR-4 ovarian 55.5% | SK-OV-3 ovarian 66.9% | IGROV1 ovarian 67.7% | OVCAR-3 ovarian 44.5% | NCI/ADR-RES ovarian 64.5%

COc1ccc2cc(C(C)C(=O)Nc3ccc(S(=O)(=O)Nc4cc(C)on4)cc3)ccc2c1 (stereo not given)
inactive: SK-MEL-2 melanoma 117% | SN12C renal 116% | UO-31 renal 90% | TK-10 renal 103% | ACHN renal 97.3% | CAKI-1 renal 86.4% | MOLT-4 leukemia 106% | SR leukemia 100% | RPMI-8226 leukemia 96.6% | OVCAR-8 ovarian 95.8% | OVCAR-5 ovarian 112% | OVCAR-4 ovarian 100% | SK-OV-3 ovarian 101% | IGROV1 ovarian 114% | OVCAR-3 ovarian 110% | NCI/ADR-RES ovarian 105%

CC1(C)N=C(N)N=C(N)N1c1cccc(CCCCOc2ccccc2)c1
active: RPMI-8226 leukemia 8.3%
inactive: SK-MEL-2 melanoma 70.7% | UO-31 renal 84.2% | TK-10 renal 24% | ACHN renal 35.1% | CAKI-1 renal 67.7% | A498 renal 49.7% | CCRF-CEM leukemia 13.2% | MOLT-4 leukemia 14.1% | SR leukemia 31.6% | OVCAR-8 ovarian 19.9% | OVCAR-5 ovarian 29.6% | OVCAR-4 ovarian 61% | SK-OV-3 ovarian 41.8% | IGROV1 ovarian 26.6% | OVCAR-3 ovarian 26.5% | NCI/ADR-RES ovarian 107%

C=C(C)C(C(=O)OCC)(C(=O)OCC)C(C)C
inactive: SK-MEL-2 melanoma 121% | UO-31 renal 100% | TK-10 renal 113% | ACHN renal 104% | CAKI-1 renal 105% | A498 renal 110% | CCRF-CEM leukemia 98.2% | MOLT-4 leukemia 114% | SR leukemia 120% | RPMI-8226 leukemia 99.4% | OVCAR-8 ovarian 108% | OVCAR-5 ovarian 94.7% | OVCAR-4 ovarian 98.5% | SK-OV-3 ovarian 107% | IGROV1 ovarian 117% | OVCAR-3 ovarian 116% | NCI/ADR-RES ovarian 116%

O=C(Nc1ccc(-n2cc(-c3ccncc3)c(-c3ccc(Cl)c(O)c3)n2)cc1)c1ccc(Cl)c(C(F)(F)F)c1
active: UO-31 renal -37.3% | TK-10 renal -19.8% | ACHN renal -24.3% | CAKI-1 renal -33.5% | CCRF-CEM leukemia 3.34% | MOLT-4 leukemia -1.8% | SR leukemia -13.4% | RPMI-8226 leukemia -42.7% | OVCAR-8 ovarian -1.91% | OVCAR-3 ovarian -24.9% | HS 578T breast -53.7%
inactive: EKVX NSCLC 35.2% | SN12C renal 66.6% | A498 renal 71.8% | OVCAR-5 ovarian 52.6% | OVCAR-4 ovarian 40.6% | SK-OV-3 ovarian 14.4% | IGROV1 ovarian 27.5% | NCI/ADR-RES ovarian 29.4%

COc1cc(-c2nn(-c3ccc(NC(=O)c4ccc(Cl)c(Cl)c4)cc3)cc2-c2ccncc2)ccc1Cl
active: RPMI-8226 leukemia 4.1% | HS 578T breast -23.7%
inactive: EKVX NSCLC 73% | SN12C renal 79.4% | UO-31 renal 36.3% | TK-10 renal 17.2% | ACHN renal 74.1% | CAKI-1 renal 44.4% | A498 renal 81.4% | CCRF-CEM leukemia 67.6% | MOLT-4 leukemia 28.7% | SR leukemia 11.3% | OVCAR-8 ovarian 31.4% | OVCAR-5 ovarian 81.8% | OVCAR-4 ovarian 57% | SK-OV-3 ovarian 94.4% | IGROV1 ovarian 96.3% | OVCAR-3 ovarian 68.4% | NCI/ADR-RES ovarian 72.5%

Br/C(=N\Nc1nn[nH]n1)c1ccccc1
inactive: SK-MEL-2 melanoma 90.9% | SN12C renal 98.7% | UO-31 renal 78.6% | ACHN renal 92.7% | CAKI-1 renal 92.5% | A498 renal 114% | MOLT-4 leukemia 105% | RPMI-8226 leukemia 102% | OVCAR-8 ovarian 103% | OVCAR-5 ovarian 102% | OVCAR-4 ovarian 107% | SK-OV-3 ovarian 98.6% | IGROV1 ovarian 111% | OVCAR-3 ovarian 120% | HS 578T breast 99.4% | NCI/ADR-RES ovarian 100%

CC(=O)N1CCN(CCNC(=O)n2cc(-c3ccncc3)c(-c3cc(O)cc(Cl)c3)n2)CC1
inactive: EKVX NSCLC 112% | SN12C renal 94.4% | UO-31 renal 72.9% | TK-10 renal 62.5% | ACHN renal 76.9% | CAKI-1 renal 99% | A498 renal 93.1% | CCRF-CEM leukemia 71.6% | MOLT-4 leukemia 67.3% | SR leukemia 16.7% | RPMI-8226 leukemia 44.9% | OVCAR-8 ovarian 66% | OVCAR-5 ovarian 110% | OVCAR-4 ovarian 116% | SK-OV-3 ovarian 101% | IGROV1 ovarian 76.2% | OVCAR-3 ovarian 102% | HS 578T breast 91.9% | NCI/ADR-RES ovarian 101%

COC(=O)c1cc(O)c2cc3c(cc2c1-c1cc(OC)c(OC)c(OC)c1)OCO3
active: CCRF-CEM leukemia 8.87% | RPMI-8226 leukemia 4.51% | OVCAR-3 ovarian 8.41% | HS 578T breast -2% | NCI/ADR-RES ovarian 3.4%
inactive: EKVX NSCLC 55.8% | SN12C renal 34.1% | UO-31 renal 44.8% | TK-10 renal 43.2% | ACHN renal 36.8% | CAKI-1 renal 30.2% | A498 renal 45.6% | MOLT-4 leukemia 35.3% | SR leukemia 24.3% | OVCAR-8 ovarian 45.8% | OVCAR-5 ovarian 45% | OVCAR-4 ovarian 71.3% | SK-OV-3 ovarian 22.2% | IGROV1 ovarian 44%
